The panel holds about 83,000 compounds, 20% with a hit somewhere; the sample as a whole holds those more often.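 Single-concentration screen, 48 h exposure, 96-well plates. Endpoint: percent growth. Below 10 = active.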 Unmarked numbers belong to inactive results. Calls of active or inactive are those of the source.
The compounds below were run on NCI-H23 lung (assay: NCI-60 one-dose screen, 48 h (100 = growth as untreated, 0 = no growth, -100 = all killed)). Conditions: 10 µM unless noted.

SMILES	growth
FC(F)(F)c1cc(-c2nnc3n2N=C(Cl)CS3)cc(C(F)(F)F)c1	93%
COc1ccc(/C=C/c2nc3ccccc3c(=O)n2-c2ccc(C#Cc3ccc(C(C)(C)C)cc3)cc2C)c(OC)c1	94%
Cc1cc(O)c2cc3c(O)c(O)ccc3cc2c1	101%
COc1ccc(-c2nc3ccccc3n3cccc23)cc1	86.1%
CCOC(=O)c1cc(C(=O)OCC)c(C)nc1C	102%
CN1C(=O)N(C)C2C1NN=c1s/c(=C\c3ccc(Br)cc3)c(=O)n12 (configuration not stated)	41.9%
O=C1OCC2=C1C(c1ccccc1)c1cc3c(cc1N2CCO)OCO3 (configuration not stated)	42.5%
CCC1N=C(N)N=C(N)N1c1ccc(Cl)cc1 (configuration not stated)	89.4%
COc1cc(OC)cc(-c2ccc(-c3ccc(C(=N)N)s3)s2)c1	-75.7% (active)
Cc1cccc(N=NC(=S)NNc2cccc(C)c2)c1	102%
CCn1c(Cc2ccccc2Nc2c(Cl)cccc2Cl)nnc1SCC(=O)Nc1cccc(OC)c1	85%
NC(=S)N1N=C(c2ccc(Cl)cc2)CC1c1cc2ccccc2[nH]c1=O (configuration not stated)	105%
CC(C)c1nc2ccccc2n1CC(=O)N/N=C/c1cccc(O)c1	101%
COc1ccc(Oc2nc(Nc3ccc(N4CCOCC4)cc3)ncc2NC(=O)Nc2cccc(OC)c2)cc1	72.2%
Clc1cccc(CNc2c3ccccc3nc3ccccc23)c1	32%
O=C1OCC2=C1C(c1ccccc1)c1cc3c(cc1N2CCO)CCC3 (configuration not stated)	-0.519% (active)
C=C1C(=O)O[C@H]2[C@H]1CC/C(COC(=O)NCc1[nH]nc3ccccc13)=C\CC[C@@]1(C)O[C@@H]21	69.4%
CC(=O)Oc1c(Cl)c(Cl)c(Cl)c(Cl)c1Cl	95.3%
CC(=O)Nc1c(Br)cc2c(c1Br)Cc1cc(Br)ccc1-2	72.8%
Cc1ccc(C(CN(C)C)C(=O)c2ccccc2)cc1 (configuration not stated)	71.5%

SMILES	growth
CCOC(=O)C(CCCCC(NC(C)=O)(C(=O)OCC)C(=O)OCC)(NC(C)=O)C(=O)OCC	103%
O=[N+]([O-])c1ccc(SSc2ccc([N+](=O)[O-])cc2Cl)c(Cl)c1	89%
COc1cc(/C=C2\CN(C(=O)OC(C)(C)C)C/C(=C\c3ccc(O)c(OC)c3)C2=O)ccc1O	97.8%
O=S1(=O)NCCN1CCNc1nccc(-c2c(-c3cccc(O)c3)nc3sccn23)n1	104%
CNCCCn1c2c(c3ccc(Cl)cc3c1=O)C(=O)c1cc(OC)cnc1-2	34%
O=C(/C=C/c1ccccc1)c1c[nH]c2ccccc2c1=O	9.55% (active)
N=C(N)c1ccc(-c2ccc(-c3ccco3)o2)cc1F	56.2%
C[C@@H]1N=C(c2ccc3ccccc3c2)Nc2nc3ccccn3c2C1=O	46.1%
COc1ccc2[nH]cc(C3(c4c[nH]c5ccc(OC)cc45)C(=O)Nc4ccc(F)cc43)c2c1	97%
CC(=O)Nc1ccc(/C=N/N2CCCCCC2)cc1	103%
COc1cc(-c2nn(C(=O)NCCN3CCN(C)CC3)cc2-c2ccncc2)ccc1Cl	90.5%
COc1cc(C2CC(=O)Nc3c2cnn3C)cc(OC)c1OC (configuration not stated)	108%
COc1cc2c(c(OC)c1O)C(=O)C(OC)C(c1ccc(O)c(O)c1)O2 (configuration not stated)	24.7%
CCOC(=O)C1C(=O)C=C(c2ccccc2)CC1c1sc(N(C)Cc2ccccc2)nc1Cl (configuration not stated)	89.1%
CC(C)[C@@H]1C=C2CC[C@H]3[C@](C)(CN)CCC[C@]3(C)[C@H]2CC1	95.4%
CC1(C)CN(CCNc2nccc(-c3c(-c4cccc(O)c4)nc4sccn34)n2)S(=O)(=O)N1	70%
CCNC(=O)c1ccc2c(c1)nc(-c1ccc(Cl)cc1)n2-c1cc(C(C)(C)C)[nH]n1	60%
CCc1c(C)c2ccc(O)c(-c3cc(-c4ccccc4)c(C#N)c(=O)[nH]3)c2oc1=O	89%
C=C(C)[C@@H]1CC[C@]2(C(=O)NS(=O)(=O)c3ccccc3)CC[C@]3(C)[C@H](CC[C@@H]4[C@@]5(C)CC[C@H](OC(=O)NS(=O)(=O)c6ccccc6)C(C)(C)[C@@H]5CC[C@]43C)[C@@H]12	-9.55% (active)

Each compound was assayed on NCI-H322M lung in the same assay as above. Conditions: 10 µM unless noted.

SMILES	growth
FC(F)(F)c1cc(-c2nnc3n2N=C(Cl)CS3)cc(C(F)(F)F)c1	111%
COc1ccc(/C=C/c2nc3ccccc3c(=O)n2-c2ccc(C#Cc3ccc(C(C)(C)C)cc3)cc2C)c(OC)c1	101%
Cc1cc(O)c2cc3c(O)c(O)ccc3cc2c1	119%
CCOC(=O)c1cc(C(=O)OCC)c(C)nc1C	106%
CN1C(=O)N(C)C2C1NN=c1s/c(=C\c3ccc(Br)cc3)c(=O)n12 (configuration not stated)	49.7%
O=C1OCC2=C1C(c1ccccc1)c1cc3c(cc1N2CCO)OCO3 (configuration not stated)	85.8%
CCC1N=C(N)N=C(N)N1c1ccc(Cl)cc1 (configuration not stated)	90.4%
COc1cc(OC)cc(-c2ccc(-c3ccc(C(=N)N)s3)s2)c1	-86.7% (active)
Cc1cccc(N=NC(=S)NNc2cccc(C)c2)c1	101%
CCn1c(Cc2ccccc2Nc2c(Cl)cccc2Cl)nnc1SCC(=O)Nc1cccc(OC)c1	79.4%
NC(=S)N1N=C(c2ccc(Cl)cc2)CC1c1cc2ccccc2[nH]c1=O (configuration not stated)	97.2%
CC(C)c1nc2ccccc2n1CC(=O)N/N=C/c1cccc(O)c1	93.2%
COc1ccc(Oc2nc(Nc3ccc(N4CCOCC4)cc3)ncc2NC(=O)Nc2cccc(OC)c2)cc1	53.3%
Clc1cccc(CNc2c3ccccc3nc3ccccc23)c1	31.3%
O=C1OCC2=C1C(c1ccccc1)c1cc3c(cc1N2CCO)CCC3 (configuration not stated)	34.2%
C=C1C(=O)O[C@H]2[C@H]1CC/C(COC(=O)NCc1[nH]nc3ccccc13)=C\CC[C@@]1(C)O[C@@H]21	87.6%
CC(=O)Oc1c(Cl)c(Cl)c(Cl)c(Cl)c1Cl	92.3%

SMILES	growth
CC(=O)Nc1c(Br)cc2c(c1Br)Cc1cc(Br)ccc1-2	88.2%
Cc1ccc(C(CN(C)C)C(=O)c2ccccc2)cc1 (configuration not stated)	101%
O=[N+]([O-])c1ccc(SSc2ccc([N+](=O)[O-])cc2Cl)c(Cl)c1	98.2%
COc1cc(/C=C2\CN(C(=O)OC(C)(C)C)C/C(=C\c3ccc(O)c(OC)c3)C2=O)ccc1O	100%
O=S1(=O)NCCN1CCNc1nccc(-c2c(-c3cccc(O)c3)nc3sccn23)n1	115%
N=C(N)c1ccc(-c2ccc(-c3ccco3)o2)cc1F	-10.4% (active)
C[C@@H]1N=C(c2ccc3ccccc3c2)Nc2nc3ccccn3c2C1=O	73.2%
CC(=O)Nc1ccc(/C=N/N2CCCCCC2)cc1	101%
COc1cc(-c2nn(C(=O)NCCN3CCN(C)CC3)cc2-c2ccncc2)ccc1Cl	106%
COc1cc(C2CC(=O)Nc3c2cnn3C)cc(OC)c1OC (configuration not stated)	100%
COc1cc2c(c(OC)c1O)C(=O)C(OC)C(c1ccc(O)c(O)c1)O2 (configuration not stated)	37%
CCOC(=O)C1C(=O)C=C(c2ccccc2)CC1c1sc(N(C)Cc2ccccc2)nc1Cl (configuration not stated)	91.2%
CC1(C)CN(CCNc2nccc(-c3c(-c4cccc(O)c4)nc4sccn34)n2)S(=O)(=O)N1	54.2%
CCNC(=O)c1ccc2c(c1)nc(-c1ccc(Cl)cc1)n2-c1cc(C(C)(C)C)[nH]n1	70.9%
CCc1c(C)c2ccc(O)c(-c3cc(-c4ccccc4)c(C#N)c(=O)[nH]3)c2oc1=O	95%
C=C(C)[C@@H]1CC[C@]2(C(=O)NS(=O)(=O)c3ccccc3)CC[C@]3(C)[C@H](CC[C@@H]4[C@@]5(C)CC[C@H](OC(=O)NS(=O)(=O)c6ccccc6)C(C)(C)[C@@H]5CC[C@]43C)[C@@H]12	34.1%
